Assay results published in ChEMBL document CHEMBL1961873, “Compounds: GSK PKIS; Assays: Nanosyn kinase panel” (2012).

What was measured:
[1] = biological target: High affinity nerve growth factor receptor (Homo sapiens) (UniProt P04629); settings: at 1 µM;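 note: each value is the mean percent inhibition of TRKA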
[2] = biological target: BDNF/NT-3 growth factors receptor (Homo sapiens) (UniProt Q16620); settings: at 0.1 µM
[3] = biological target: BDNF/NT-3 growth factors receptor (Homo sapiens) (UniProt Q16620); settings: at 1 µM
[4] = biological target: NT-3 growth factor receptor (Homo sapiens) (UniProt Q16288); settings: at 0.1 µM
[5] = biological target: NT-3 growth factor receptor (Homo sapiens) (UniProt Q16288); settings: at 1 µM
[6] = biological target: T1, Tyrosine-protein kinase TXK (Homo sapiens) (UniProt P42681); settings: at 0.1 µM
T1 sequence (whole entry): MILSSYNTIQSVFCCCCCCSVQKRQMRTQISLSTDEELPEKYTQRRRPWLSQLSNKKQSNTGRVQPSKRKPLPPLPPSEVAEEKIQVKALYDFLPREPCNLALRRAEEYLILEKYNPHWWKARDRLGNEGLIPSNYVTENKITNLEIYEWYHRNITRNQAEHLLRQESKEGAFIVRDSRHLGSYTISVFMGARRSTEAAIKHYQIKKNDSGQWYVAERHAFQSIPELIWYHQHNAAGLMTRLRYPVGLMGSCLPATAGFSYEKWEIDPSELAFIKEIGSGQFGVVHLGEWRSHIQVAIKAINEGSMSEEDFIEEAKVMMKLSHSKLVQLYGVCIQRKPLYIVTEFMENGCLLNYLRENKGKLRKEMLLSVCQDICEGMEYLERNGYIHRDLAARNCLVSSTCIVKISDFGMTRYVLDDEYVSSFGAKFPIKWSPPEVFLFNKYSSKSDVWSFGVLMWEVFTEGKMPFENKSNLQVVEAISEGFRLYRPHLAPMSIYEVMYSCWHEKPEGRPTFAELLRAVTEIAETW

[7] = biological target: T1, Tyrosine-protein kinase TXK (Homo sapiens); settings: at 1 µM
[8] = biological target: Non-receptor tyrosine-protein kinase TYK2 (Homo sapiens) (UniProt P29597); settings: at 0.1 µM;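 note: each value is a mean of the inhibition readings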
Non-receptor tyrosine-protein kinase TYK2 (Homo sapiens), sequence (P29597 whole entry): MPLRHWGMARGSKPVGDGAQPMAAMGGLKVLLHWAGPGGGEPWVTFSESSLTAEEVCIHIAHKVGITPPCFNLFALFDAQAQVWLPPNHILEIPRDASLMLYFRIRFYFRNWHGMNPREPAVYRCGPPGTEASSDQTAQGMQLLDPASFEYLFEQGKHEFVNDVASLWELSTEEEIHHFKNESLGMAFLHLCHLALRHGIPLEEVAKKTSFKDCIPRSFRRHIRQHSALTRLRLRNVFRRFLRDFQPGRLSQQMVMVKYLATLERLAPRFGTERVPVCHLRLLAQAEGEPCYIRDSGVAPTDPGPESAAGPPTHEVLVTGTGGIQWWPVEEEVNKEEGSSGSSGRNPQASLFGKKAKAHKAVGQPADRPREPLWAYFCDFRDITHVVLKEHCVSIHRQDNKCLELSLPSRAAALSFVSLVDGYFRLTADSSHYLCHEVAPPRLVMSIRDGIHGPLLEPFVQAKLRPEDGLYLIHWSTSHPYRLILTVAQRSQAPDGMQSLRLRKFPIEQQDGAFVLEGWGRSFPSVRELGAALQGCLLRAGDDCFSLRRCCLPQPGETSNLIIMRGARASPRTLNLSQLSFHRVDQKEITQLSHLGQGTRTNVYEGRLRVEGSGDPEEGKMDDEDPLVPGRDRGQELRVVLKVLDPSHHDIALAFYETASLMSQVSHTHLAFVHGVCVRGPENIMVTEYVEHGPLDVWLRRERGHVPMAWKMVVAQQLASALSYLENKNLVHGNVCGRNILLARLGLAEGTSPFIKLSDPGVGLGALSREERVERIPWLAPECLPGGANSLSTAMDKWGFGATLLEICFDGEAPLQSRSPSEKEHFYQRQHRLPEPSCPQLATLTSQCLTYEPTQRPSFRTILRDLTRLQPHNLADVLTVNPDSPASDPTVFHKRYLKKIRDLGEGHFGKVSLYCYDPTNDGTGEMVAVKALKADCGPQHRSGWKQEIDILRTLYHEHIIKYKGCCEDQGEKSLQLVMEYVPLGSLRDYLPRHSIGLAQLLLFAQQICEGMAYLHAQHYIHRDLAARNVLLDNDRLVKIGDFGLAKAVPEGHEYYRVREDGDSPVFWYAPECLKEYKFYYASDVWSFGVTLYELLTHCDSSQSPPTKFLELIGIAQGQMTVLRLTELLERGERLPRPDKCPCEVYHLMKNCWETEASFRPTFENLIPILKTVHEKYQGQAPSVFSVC

[9] = biological target: T2, Dual specificity protein kinase TTK (Homo sapiens) (UniProt P33981); settings: at 1 µM;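 note: reported figures are mean TTK inhibition at 1 µM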
T2 sequence (whole entry): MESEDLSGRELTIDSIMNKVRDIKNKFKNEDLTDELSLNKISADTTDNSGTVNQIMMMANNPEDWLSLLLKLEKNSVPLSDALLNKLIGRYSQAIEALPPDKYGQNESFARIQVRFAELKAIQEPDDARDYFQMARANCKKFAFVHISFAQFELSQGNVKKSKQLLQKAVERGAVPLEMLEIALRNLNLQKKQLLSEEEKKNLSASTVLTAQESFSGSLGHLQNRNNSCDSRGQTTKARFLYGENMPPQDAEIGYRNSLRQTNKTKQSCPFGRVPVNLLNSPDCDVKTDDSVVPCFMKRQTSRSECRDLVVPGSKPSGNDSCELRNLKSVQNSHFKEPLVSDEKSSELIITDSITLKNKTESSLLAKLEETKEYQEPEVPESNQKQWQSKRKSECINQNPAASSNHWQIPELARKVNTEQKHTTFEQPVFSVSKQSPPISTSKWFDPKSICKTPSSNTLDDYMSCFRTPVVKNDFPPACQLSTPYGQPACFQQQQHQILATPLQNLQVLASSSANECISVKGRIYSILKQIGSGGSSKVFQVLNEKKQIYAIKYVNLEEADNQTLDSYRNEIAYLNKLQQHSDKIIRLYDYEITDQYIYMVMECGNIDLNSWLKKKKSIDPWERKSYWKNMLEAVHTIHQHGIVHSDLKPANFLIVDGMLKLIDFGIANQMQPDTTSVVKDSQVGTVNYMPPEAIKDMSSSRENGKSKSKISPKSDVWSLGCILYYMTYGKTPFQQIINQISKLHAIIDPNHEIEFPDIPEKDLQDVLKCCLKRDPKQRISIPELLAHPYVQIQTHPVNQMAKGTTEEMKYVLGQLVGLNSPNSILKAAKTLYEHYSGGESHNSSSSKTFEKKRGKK

[10] = biological target: T3, Aurora kinase A (Homo sapiens) (UniProt O14965); settings: at 0.1 µM
T3 sequence (whole entry): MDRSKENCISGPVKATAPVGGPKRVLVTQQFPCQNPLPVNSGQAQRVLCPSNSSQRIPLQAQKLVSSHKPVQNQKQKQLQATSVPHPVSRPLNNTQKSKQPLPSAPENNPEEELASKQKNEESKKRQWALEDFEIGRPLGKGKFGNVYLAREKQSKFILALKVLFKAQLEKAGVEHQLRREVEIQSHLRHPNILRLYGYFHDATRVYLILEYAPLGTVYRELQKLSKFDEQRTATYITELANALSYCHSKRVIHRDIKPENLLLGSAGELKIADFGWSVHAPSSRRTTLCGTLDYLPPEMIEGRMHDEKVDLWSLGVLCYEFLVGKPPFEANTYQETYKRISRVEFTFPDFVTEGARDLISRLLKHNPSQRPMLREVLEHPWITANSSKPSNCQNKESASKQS

[11] = biological target: T3, Aurora kinase A (Homo sapiens); settings: at 1 µM
[12] = biological target: Aurora kinase B (Homo sapiens) (UniProt Q96GD4); settings: at 0.1 µM
[13] = biological target: Aurora kinase B (Homo sapiens) (UniProt Q96GD4); settings: at 1 µM
[14] = biological target: T4, Aurora kinase C (Homo sapiens) (UniProt Q9UQB9); settings: at 0.1 µM
T4 sequence (whole entry): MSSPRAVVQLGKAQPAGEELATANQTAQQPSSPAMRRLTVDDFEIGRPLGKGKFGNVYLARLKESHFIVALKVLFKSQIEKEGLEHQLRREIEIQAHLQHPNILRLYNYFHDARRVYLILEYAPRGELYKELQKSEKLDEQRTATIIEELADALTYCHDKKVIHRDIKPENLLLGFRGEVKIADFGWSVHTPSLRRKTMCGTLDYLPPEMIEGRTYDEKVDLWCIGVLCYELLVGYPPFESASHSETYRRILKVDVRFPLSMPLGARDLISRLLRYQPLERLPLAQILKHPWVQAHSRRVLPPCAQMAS

[15] = biological target: T4, Aurora kinase C (Homo sapiens); settings: at 1 µM
[16] = biological target: Serine/threonine-protein kinase 10 (Homo sapiens) (UniProt O94804); settings: at 0.1 µM
Serine/threonine-protein kinase 10 (Homo sapiens), sequence (O94804 whole entry, looked up): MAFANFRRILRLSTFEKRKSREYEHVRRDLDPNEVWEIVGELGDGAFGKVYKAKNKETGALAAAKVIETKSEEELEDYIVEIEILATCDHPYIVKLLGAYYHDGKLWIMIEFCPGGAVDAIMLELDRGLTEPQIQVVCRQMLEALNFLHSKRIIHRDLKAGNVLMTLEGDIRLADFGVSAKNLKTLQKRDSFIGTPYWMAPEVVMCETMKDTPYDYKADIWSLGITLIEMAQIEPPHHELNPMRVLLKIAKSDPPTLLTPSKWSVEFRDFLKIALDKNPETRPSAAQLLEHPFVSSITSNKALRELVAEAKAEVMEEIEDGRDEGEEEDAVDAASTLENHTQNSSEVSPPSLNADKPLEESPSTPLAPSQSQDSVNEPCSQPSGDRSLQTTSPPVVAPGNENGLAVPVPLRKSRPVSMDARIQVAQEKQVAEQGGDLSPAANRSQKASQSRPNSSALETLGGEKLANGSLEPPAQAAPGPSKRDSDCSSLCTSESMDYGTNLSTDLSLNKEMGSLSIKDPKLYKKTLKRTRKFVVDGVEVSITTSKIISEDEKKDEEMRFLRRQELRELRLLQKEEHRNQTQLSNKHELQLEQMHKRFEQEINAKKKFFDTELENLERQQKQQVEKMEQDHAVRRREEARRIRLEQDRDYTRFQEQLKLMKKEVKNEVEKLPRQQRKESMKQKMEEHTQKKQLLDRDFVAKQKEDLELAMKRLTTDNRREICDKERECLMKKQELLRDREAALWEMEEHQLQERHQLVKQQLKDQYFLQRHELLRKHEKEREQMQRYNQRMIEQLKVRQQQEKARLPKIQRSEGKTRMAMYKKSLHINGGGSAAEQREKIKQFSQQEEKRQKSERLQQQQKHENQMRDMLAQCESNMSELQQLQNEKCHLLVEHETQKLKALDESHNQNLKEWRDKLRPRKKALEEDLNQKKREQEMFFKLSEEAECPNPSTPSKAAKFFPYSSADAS

[17] = biological target: Serine/threonine-protein kinase 10 (Homo sapiens) (UniProt O94804); settings: at 1 µM
[18] = biological target: T5, Mitogen-activated protein kinase kinase kinase kinase 2 (Homo sapiens) (UniProt Q12851); settings: at 0.1 µM
T5 sequence (whole entry): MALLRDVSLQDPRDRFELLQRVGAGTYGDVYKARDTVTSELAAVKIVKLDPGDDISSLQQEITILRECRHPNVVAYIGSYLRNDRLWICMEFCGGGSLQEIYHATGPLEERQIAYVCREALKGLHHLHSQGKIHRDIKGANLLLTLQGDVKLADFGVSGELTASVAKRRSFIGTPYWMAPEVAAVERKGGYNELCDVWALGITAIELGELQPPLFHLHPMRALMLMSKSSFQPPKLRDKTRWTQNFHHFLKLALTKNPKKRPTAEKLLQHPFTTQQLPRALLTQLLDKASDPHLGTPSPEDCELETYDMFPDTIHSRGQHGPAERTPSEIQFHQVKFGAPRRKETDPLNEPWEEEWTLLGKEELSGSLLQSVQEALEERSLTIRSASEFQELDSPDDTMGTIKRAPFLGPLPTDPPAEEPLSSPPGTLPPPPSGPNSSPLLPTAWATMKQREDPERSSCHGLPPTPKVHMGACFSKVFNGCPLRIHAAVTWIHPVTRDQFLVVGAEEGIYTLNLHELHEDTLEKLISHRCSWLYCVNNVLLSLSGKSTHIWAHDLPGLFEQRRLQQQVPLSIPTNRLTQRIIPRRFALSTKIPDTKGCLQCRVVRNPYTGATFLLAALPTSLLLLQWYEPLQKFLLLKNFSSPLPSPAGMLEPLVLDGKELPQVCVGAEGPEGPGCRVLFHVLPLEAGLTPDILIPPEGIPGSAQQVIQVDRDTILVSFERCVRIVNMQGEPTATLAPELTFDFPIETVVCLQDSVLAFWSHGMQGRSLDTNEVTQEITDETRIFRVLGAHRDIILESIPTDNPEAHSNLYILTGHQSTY

[19] = biological target: T5, Mitogen-activated protein kinase kinase kinase kinase 2 (Homo sapiens); settings: at 1 µM
[20] = biological target: Mitogen-activated protein kinase kinase kinase kinase 4 (Homo sapiens) (UniProt O95819); settings: at 0.1 µM
Mitogen-activated protein kinase kinase kinase kinase 4 (Homo sapiens), sequence (O95819 2-1239 limits assumed): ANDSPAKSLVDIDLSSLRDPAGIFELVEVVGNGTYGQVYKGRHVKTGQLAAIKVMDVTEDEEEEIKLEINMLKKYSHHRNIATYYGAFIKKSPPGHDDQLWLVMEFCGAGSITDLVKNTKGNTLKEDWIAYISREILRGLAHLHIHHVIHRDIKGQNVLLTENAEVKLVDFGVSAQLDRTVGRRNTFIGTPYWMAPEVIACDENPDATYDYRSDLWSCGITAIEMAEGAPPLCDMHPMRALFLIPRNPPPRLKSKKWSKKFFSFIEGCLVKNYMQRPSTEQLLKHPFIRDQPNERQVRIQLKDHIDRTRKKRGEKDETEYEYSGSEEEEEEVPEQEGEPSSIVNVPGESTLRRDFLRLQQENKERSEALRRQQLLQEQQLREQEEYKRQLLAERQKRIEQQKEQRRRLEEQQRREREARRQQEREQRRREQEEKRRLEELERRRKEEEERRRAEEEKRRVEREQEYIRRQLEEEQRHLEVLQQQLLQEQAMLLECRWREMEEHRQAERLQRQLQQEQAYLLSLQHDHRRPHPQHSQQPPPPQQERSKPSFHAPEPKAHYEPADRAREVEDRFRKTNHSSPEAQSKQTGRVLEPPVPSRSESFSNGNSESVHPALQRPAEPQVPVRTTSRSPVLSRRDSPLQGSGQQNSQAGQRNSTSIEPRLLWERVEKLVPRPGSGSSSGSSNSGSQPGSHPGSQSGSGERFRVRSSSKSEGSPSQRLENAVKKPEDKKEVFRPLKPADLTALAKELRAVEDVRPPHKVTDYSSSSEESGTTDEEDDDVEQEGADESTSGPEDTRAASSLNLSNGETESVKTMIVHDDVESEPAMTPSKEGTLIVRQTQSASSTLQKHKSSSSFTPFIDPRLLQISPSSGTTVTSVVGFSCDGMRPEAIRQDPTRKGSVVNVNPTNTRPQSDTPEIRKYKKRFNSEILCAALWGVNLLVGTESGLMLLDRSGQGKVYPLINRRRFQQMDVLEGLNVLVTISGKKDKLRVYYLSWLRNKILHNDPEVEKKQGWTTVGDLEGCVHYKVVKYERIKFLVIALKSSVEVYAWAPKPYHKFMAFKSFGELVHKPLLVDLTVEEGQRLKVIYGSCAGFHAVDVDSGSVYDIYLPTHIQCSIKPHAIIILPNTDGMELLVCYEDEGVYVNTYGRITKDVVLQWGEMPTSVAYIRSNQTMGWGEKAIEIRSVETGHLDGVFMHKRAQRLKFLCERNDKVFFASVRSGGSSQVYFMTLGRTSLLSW

High affinity nerve growth factor receptor (Homo sapiens), sequence (P04629 33-796 limits assumed): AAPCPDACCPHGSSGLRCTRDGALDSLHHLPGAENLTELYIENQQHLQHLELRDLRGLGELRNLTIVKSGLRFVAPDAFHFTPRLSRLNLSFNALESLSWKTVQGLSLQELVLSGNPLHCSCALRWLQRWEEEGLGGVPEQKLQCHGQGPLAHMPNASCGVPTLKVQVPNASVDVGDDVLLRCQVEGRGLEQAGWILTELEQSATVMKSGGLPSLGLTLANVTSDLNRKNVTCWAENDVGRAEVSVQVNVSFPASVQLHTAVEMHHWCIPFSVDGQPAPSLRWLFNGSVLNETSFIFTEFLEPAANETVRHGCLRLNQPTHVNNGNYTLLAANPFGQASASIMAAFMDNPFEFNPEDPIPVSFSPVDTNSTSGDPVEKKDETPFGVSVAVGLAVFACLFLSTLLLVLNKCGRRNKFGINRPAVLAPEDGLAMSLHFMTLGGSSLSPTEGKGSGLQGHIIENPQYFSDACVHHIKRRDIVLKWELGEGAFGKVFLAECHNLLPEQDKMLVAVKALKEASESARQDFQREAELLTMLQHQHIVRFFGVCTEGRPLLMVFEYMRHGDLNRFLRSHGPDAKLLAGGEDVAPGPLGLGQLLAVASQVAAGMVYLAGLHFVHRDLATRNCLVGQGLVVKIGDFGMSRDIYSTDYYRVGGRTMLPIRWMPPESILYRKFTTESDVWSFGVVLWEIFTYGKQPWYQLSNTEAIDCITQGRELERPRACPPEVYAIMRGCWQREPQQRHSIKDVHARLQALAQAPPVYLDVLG
BDNF/NT-3 growth factors receptor (Homo sapiens), sequence (Q16620 32-822 limits assumed): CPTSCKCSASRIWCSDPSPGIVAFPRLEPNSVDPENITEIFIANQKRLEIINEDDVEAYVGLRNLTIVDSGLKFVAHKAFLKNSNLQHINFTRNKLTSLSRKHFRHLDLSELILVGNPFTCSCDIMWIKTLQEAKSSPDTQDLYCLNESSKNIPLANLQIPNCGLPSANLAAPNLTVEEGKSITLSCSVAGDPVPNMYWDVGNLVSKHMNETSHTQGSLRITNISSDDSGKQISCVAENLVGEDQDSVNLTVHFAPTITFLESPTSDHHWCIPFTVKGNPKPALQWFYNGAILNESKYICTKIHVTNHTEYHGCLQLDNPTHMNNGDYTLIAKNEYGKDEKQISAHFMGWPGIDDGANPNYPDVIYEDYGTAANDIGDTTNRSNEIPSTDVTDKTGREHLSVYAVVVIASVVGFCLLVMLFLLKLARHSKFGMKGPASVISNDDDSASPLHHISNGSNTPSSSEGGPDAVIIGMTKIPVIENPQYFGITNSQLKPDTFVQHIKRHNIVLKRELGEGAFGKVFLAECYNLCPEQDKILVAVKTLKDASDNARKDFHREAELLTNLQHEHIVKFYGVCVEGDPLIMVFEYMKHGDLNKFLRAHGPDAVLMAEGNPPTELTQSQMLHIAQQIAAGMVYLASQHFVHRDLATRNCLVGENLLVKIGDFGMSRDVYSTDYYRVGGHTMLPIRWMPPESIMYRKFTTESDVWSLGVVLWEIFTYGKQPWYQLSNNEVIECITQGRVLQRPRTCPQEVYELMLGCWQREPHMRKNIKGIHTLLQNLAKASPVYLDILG

SMILES | inhibition [1] [%] | inhibition [2] [%] | inhibition [3] [%] | inhibition [4] [%] | inhibition [5] [%] | inhibition [6] [%] | inhibition [7] [%] | inhibition [8] [%] | inhibition [9] [%] | inhibition [10] [%] | inhibition [11] [%] | inhibition [12] [%] | inhibition [13] [%] | inhibition [14] [%] | inhibition [15] [%] | inhibition [16] [%] | inhibition [17] [%] | inhibition [18] [%] | inhibition [19] [%] | inhibition [20] [%]
CCN1CCC(CC(=O)Nc2n[nH]c3nnc(-c4cccc(F)c4F)cc23)CC1 | -2.79 | 0.47 | 0.8 | 0.17 | 0.31 | -0.72 | 3.03 | 0.26 | 1.38 | 3.98 | 2.34 | 0.22 | 4.4 | 1.43 | 4.58 | 3.88 | 4.08 | 0.29 | 5.3 | 2.42
CCc1nn2ncccc2c1-c1ccnc(NC2CC2)n1 | 2.38 | -0.25 | 2.68 | 1.72 | 1.87 | 3.61 | 3.63 | -2 | 6.05 | 3.98 | 14.8 | 2.59 | 17.4 | 3.06 | 24.8 | 3.95 | 8.22 | 0.96 | 3.67 | 0.62
CCn1cc(-c2ccnc3[nH]ccc23)c(-c2cccc(NC(=O)Nc3ccc(OCc4ccccc4)cc3)c2)n1 | -2.6 | -2.42 | -0.53 | -0.62 | 8.83 | -1.03 | 1.79 | 0.94 | 3.41 | 2.05 | 7.41 | 2.62 | 14.1 | 0.13 | 19.5 | 2.56 | 7.07 | 0.73 | 10.4 | 1.57
CC(=O)NCc1cccc(C#Cc2cncnc2Nc2ccc(OCc3cccc(F)c3)c(Cl)c2)c1 | 1.37 | 0.64 | 2.98 | 0.24 | 4.11 | 2.29 | -2.24 | 0.84 | -8.1 | 1.59 | 5.66 | 1.99 | 6.3 | 1 | -2.37 | 0.67 | 8.18 | 0.67 | 3.21 | 2.6
Clc1ccc(-c2nn3ncccc3c2-c2ccnc(Nc3ccccc3)n2)cc1 | 6 | 2.34 | 3.72 | 1.69 | 2.21 | 3.54 | 14.9 | 0.28 | 4.5 | 0.9 | 25.5 | 3.6 | 20.2 | 1.35 | 36.1 | 4.2 | 40.8 | 1.09 | 5.08 | 5.07
Nc1nc(-c2ccc(F)cc2)c(-c2ccc3ncccc3n2)s1 | 4.77 | 4.19 | 3.45 | 3.72 | 5.31 | 3.19 | 6 | -2.9 | 7.77 | 4.14 | 10.6 | 6.06 | 7.91 | 2.74 | -0.03 | 5.75 | 10.1 | 2.4 | 3.82 | 17.7
COc1ccc2[nH]c3c4[nH]c5ccc(OC)cc5c4c4c(c3c2c1)C(=O)NC4=O | 16.6 | 7.79 | 33.9 | 8.83 | 41.5 | 2.51 | 14.6 | -2.11 | 34.6 | 7.28 | 68.8 | 20.7 | 66.9 | 12.4 | 86.8 | 9.72 | 40.2 | 2.06 | 12.1 | 84.6
COc1cc2c(cc1Nc1nc(Nc3ccsc3C(N)=O)c3cc[nH]c3n1)N(C(=O)CN(C)C)CCC2(C)C | 13.6 | 3.72 | 11.4 | 4.08 | 11.6 | 2.02 | 4.22 | -4.11 | 49.6 | 3.59 | 13.2 | 6.17 | 11.7 | 4.7 | 13.7 | 6.3 | 17.3 | 4.1 | 22.6 | 12.1
CNC(=O)c1cncc(/C=C/c2ccccc2Cl)c1 | -0.75 | -1.43 | 2.71 | -1.83 | 3.94 | 4.15 | 16 | 2.63 | 5.89 | 1.14 | 12 | 2.57 | 7.3 | 5.27 | -3.84 | 3.92 | 8.22 | 1.8 | 2.04 | 2.52
COc1cc2ncn(-c3cc(OCc4ccccc4C(F)(F)F)c(C(=O)N(C)C)s3)c2cc1OC | 8.1 | -0.07 | 7.43 | 5.43 | 16.2 | 1.47 | 3.4 | -4.64 | 10.4 | 0.68 | 9.82 | 5.54 | 31.1 | 3.22 | 46.2 | 12.9 | 55.8 | 0.57 | 2.23 | 0.42
